The panel holds about 83,000 compounds, 20% with a hit somewhere; the sample as a whole holds those more often.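 Percent growth is the endpoint: 0 to 100 indicates growth inhibition (40 means 60% inhibition), 0 means no net growth, and negative values indicate cell death.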 A number with no mark means an inactive call. The source made the active and inactive calls. The calls were made as follows: active = growth percent below 10; inactive = the rest.

This assay relates to MDA-MB-468 breast. Briefly: NCI-60 one-dose screen, 48 h (100 = growth as untreated, 0 = no growth, -100 = all killed). To be noted: 10 µM unless noted.
Consider `CCCCCCn1c(-c2ccc(C(=O)O/N=C(\N)c3ccc(OC)cc3)cc2)nc(-c2ccccc2)c1-c1ccccc1`, for which the growth is -6.91% (active).

For the molecule `O=C(/C=C/c1cc2ccccc2[nH]c1=O)c1ccc(O)cc1`, the growth was 0.877% (active).

`CC(=O)c1cc(C(=O)c2ccc(Br)cc2)n2cc(C)cc(C)c12`: the growth is 89.3%.
